# From PubChem BioAssay AID1851 (National Center for Advancing Translational Sciences (NCATS), 2009)
# Screen size: about 16,000 compounds; about 5,100 (32%) were called active. About 25% were inconclusive and are not listed. The list shows a part of the results. Values without a mark were called inactive. Calls come from the whole dose curve; as a rule, active = well fitted curve in the direction sought with a large enough effect; inconclusive = small, poorly fitted or top-dose-only effect, or effect the other way; inactive = no such curve, though single readings can be large or run the other way.
# Molecular target: Cytochrome P450 3A4 (Homo sapiens) (UniProt P08684)
# Sequence (P08684 whole entry, looked up): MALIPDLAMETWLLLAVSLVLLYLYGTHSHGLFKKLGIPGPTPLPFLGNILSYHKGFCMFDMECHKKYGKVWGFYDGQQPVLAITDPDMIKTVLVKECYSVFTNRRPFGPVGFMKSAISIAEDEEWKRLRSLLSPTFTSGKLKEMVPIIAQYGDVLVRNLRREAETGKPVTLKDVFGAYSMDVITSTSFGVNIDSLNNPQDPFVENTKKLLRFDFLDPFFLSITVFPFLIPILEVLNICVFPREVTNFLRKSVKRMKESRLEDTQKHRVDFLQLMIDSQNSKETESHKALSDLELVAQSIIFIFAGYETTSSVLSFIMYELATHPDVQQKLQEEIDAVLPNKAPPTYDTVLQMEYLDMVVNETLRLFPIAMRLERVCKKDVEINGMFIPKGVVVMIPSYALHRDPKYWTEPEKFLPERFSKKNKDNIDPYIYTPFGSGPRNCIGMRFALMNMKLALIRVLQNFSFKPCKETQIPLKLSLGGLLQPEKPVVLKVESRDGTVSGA
# Experiment: Cytochrome panel assay with activity outcomes
# Conditions: recombinant CYP, pro-luciferin dealkylation, luminescence, p450-cyp3a4; series mostly up to 57.1 µM; activity, negative = inhibition: at the top concentration
# % is set by controls: 0 for no effect and ±100 for the full control effect.
Compound,"activity, negative = inhibition",AC50
CC1(C)SC(=S)N(NC(=O)Nc2ccccc2)C1N(O)C(=O)Nc1ccccc1 (stereo unspecified),–,2510 nM (active)
CCOC(=O)Cn1c(=O)oc2cc(S(=O)(=O)NCCc3ccc(OCC)c(OCC)c3)ccc21,–,12600 nM (active)
COc1cccc(Nc2ncc3nc(-c4ccccc4)c(=O)n(C)c3n2)c1,-0.713%,–
CC(C)CN1CCC2(CC1)CCN(C(=O)c1cc(C(F)(F)F)cc(C(F)(F)F)c1)CC2,24.6%,–
CC/C(=N/Nc1ccccc1)c1cnnc(SC)n1,–,25100 nM (active)
CC1=C[N+](=O)c2ccccc2[N+]1=O,-3.77% [at 11.4 µM],–
COC(=O)[C@@]1(Cc2ccc(F)cc2)[C@H]2c3cc(C(=O)N4CCCC4)n(Cc4ccc(C)c(F)c4F)c3C[C@H]2CN1C(=O)c1ccccc1,–,2510 nM (active)
CC(=O)Nc1sc2c(c1C(N)=O)CCCC2,-27.9%,–
COc1ccc(-n2cnc3sc(-c4ccccc4)cc3c2=O)cc1,13% [at 2.29 µM],–
C[C@@H](C(=O)NCc1cccc2ccccc12)[C@H]1C[C@]1(C)[C@H](NC(=O)OCc1ccccc1)c1ccccc1,–,398 nM (active)
O=C1c2ccccc2C(=O)N1CCSC(=S)N1CCOCC1,19.9%,–
O=C(Nc1c(C(=O)N2CCOCC2)cnn1-c1ccccc1)c1ccco1,-5.43%,–
NCCNCC1CCNCC1,-29.4% [at 11.4 µM],–
CCCC(=O)Nc1ccc(C(=O)NNC(=S)NC(=O)c2cccs2)cc1,-27.7%,–
Cc1ccccc1CS(=O)(=O)Cc1ccc(C(=O)NCc2cccnc2)o1,–,891 nM (active)
O=C(c1ccc([N+](=O)[O-])cc1)n1nc(-c2ccccc2)nc1NCc1ccccc1,13.6% [at 2.29 µM],–
COC(=O)[C@@]1(Cc2ccccc2)[C@H]2c3cc(C(=O)N4CCCC4)n(Cc4ccc(S(C)(=O)=O)cc4)c3C[C@H]2CN1C(=O)c1ccccc1,–,3160 nM (active)
COC(=O)Cn1c(C(=O)N2CCCC2)cc2c1C[C@H]1CN(C(=O)c3ccccc3)[C@@](Cc3ccc(F)cc3)(C(=O)OC)[C@@H]21,–,3160 nM (active)
Cc1cc(S(=O)(=O)NCCN(C)C)c(C)s1,-9.29%,–
COC(=O)NCC(c1cccnc1)N1CCN(c2ccccc2OC)CC1 (stereo unspecified),–,12600 nM (active)
COc1cc2c(cc1OC)-c1cc3ccc(OC)c(OC)c3c[n+]1CC2,-16.2% [at 25.6 µM],–
Cc1ccc2c(c1)N(CC(=O)NCc1cccs1)C(=O)C(C)O2 (stereo unspecified),-21.8% [at 2.29 µM],–
CS(=O)(=O)Nc1cccc(-c2cc(Nc3ccccc3)ncn2)c1,–,15800 nM (active)

Compound,"activity, negative = inhibition",AC50
COC(=O)[C@@]1(Cc2ccc(F)cc2)[C@H]2c3cc(C(=O)N4CCCC4)n(Cc4ccccc4)c3C[C@H]2CN1C(=O)c1ccccc1,–,1000 nM (active)
Cc1ccc(S(=O)(=O)N2CCN(C(=O)CN3CCN(C)CC3)C2)cc1,-21.9%,–
CC(=O)Nc1ccc(OCC(O)Cn2c3ccccc3c3ccccc32)c(C)c1 (stereo unspecified),–,3980 nM (active)
COC(=O)[C@@]1(Cc2ccc(F)cc2)[C@H]2c3cc(C(=O)N(C)C)n(Cc4ccc(C)c(F)c4F)c3C[C@H]2CN1C(=O)c1ccccc1,–,794 nM (active)
O=C(Cn1c(C(F)(F)F)nc2ccccc21)c1ccccc1,-8.98%,–
CC(C)c1ccccc1-n1c(SCC(=O)N2CCN(c3ccccc3)CC2)nnc1-c1cccnc1,–,501 nM (active)
CCOC(=O)CCN1C(=O)[C@H]2[C@H]3[C@H](O)[C@H](O)C/C(=N/OCC(C)C)[C@H]3CC[C@@H]2C1=O,-22.9% [at 11.4 µM],–
COC(=O)[C@@]1(Cc2ccc(F)cc2)[C@H]2c3cc(C(=O)N4CCCC4)n(CCN4CNCC4=O)c3C[C@H]2CN1C(=O)c1ccccc1,–,2000 nM (active)
Cc1cnc(CNc2ccnc(-c3ccccc3C(F)(F)F)n2)cn1,-6.93%,–
COC(=O)[C@@]1(Cc2ccc(F)cc2)[C@H]2c3cc(C(=O)N4CCCC4)n(CCCNc4ncc(C(F)(F)F)cc4Cl)c3C[C@H]2CN1C(=O)c1ccccc1,–,2510 nM (active)
Cc1cc2nnc(SCC(=O)N3CCN(c4ccccc4)CC3)n2c(N)n1,–,14100 nM (active)
COc1ccc2c(c1)C(=O)N(c1ccccc1)C(=O)C2,–,2240 nM (active)
CC(=O)Nc1ccc(NC(=O)c2ccccc2CC[N+](=O)[O-])cc1,–,1780 nM (active)
CCc1cccc2c(C=C(C#N)C#N)cn(CC(=O)N3CCCC3)c12,-15.2%,–
CS(=O)(=O)Nc1cccc(-c2cc(NCc3ccccc3)ncn2)c1,–,15800 nM (active)
COCCCNC(=O)c1c(NC(=O)c2cccs2)sc2c1CCCC2,–,15800 nM (active)
O=C(COc1ccc([N+](=O)[O-])cc1)Nc1ccc(C(=O)NCc2cccnc2)cc1,–,12600 nM (active)
COc1ccc(OC)c(CNC(=O)CCNC(=O)Cn2ccc3ccccc3c2=O)c1,5.01% [at 2.29 µM],–
C[C@@H](C(=O)NCc1ccc(S(C)(=O)=O)cc1)[C@H]1C[C@]1(C)[C@H](NC(=O)OCc1ccccc1)c1ccccc1,–,3160 nM (active)
Cc1cccc(CNc2cc(-c3cccc(NS(C)(=O)=O)c3)ncn2)c1,–,2000 nM (active)
CCc1ccc(OCCCC(=O)Nc2ccc(N3CCCCC3)cc2)cc1,–,inactive
COC(=O)[C@@]1(Cc2ccc(F)cc2)[C@H]2c3cc(C(=O)N(C)C)n(Cc4ccc(Cl)c(C(F)(F)F)c4)c3C[C@H]2CN1C(=O)c1ccccc1,–,2000 nM (active)
CC1(C)CC(=O)C/C(=N/NC(=O)CCCOc2ccc(Cl)cc2Cl)C1,-15.2% [at 2.29 µM],–
